In PubChem BioAssay AID2717 (Broad Institute, 2010):
Hit rate of the full screen: of about 300,000 compounds, about 3,200 (1.1%) were called active. Shown is part of a subset that was picked to be rich in actives. A number with no mark means an inactive call. Rule as the data show it: active = inhibition above about 75%; inconclusive = no clear call, values can overlap the other calls; inactive = below that; tested in HMLE shEcad cells.

Experiment: cancer stem cell viability inhibitors, primary screen, luminescence (AID 2717)
Settings: cancer stem cell-like cells viability, at 7.5 µM, hits give high values

Q: For `CCOC(=O)C1CCN(C(=O)CN2C(=O)NC(C)(c3ccc4cc(OC)ccc4c3)C2=O)CC1` (stereo unspecified), which inhibition is on record?
A: -9.85%

Q: With `CCOC(=O)[C@H]1[C@H]2COc3ccc(Cl)cc3[C@@H]2N2C(=O)c3cc(C)ccc3NC(=O)[C@@]12C` as the compound, how does the inhibition read?
A: -10.6%

Q: For `COc1ccc(C(=O)Nc2cc(S(=O)(=O)N3CCCC3)ccc2Cl)cc1`, which inhibition is on record?
A: 7.7%

Q: For `C=CC[C@@H](CC(=O)N[C@@H](CO)Cc1ccccc1)C(=O)NCCOC(=O)[C@@H](CC=C)CC(=O)OC(C)(C)C`, which inhibition is on record?
A: -6.46%

Q: Which inhibition does the source give for `Cc1ccc(NC(=S)NC(NC(=O)Cc2cccc3ccccc23)C(Cl)(Cl)Cl)cc1` (stereo unspecified) here?
A: 192% (active)

Q: With `COc1ccc2c(c1)[C@H]1[C@H](CO2)[C@H](c2ccccc2)[C@]2(C)C(=O)Nc3cc(F)c(F)cc3C(=O)N12` as the compound, how does the inhibition read?
A: 21.6%

Q: With `COc1ccc2c(c1)O/C(=C\c1ccccc1O)C2=O` as the compound, how does the inhibition read?
A: -1.63%

Q: Which inhibition does the source give for `CCCCOc1ccc(C(=O)NCC(=O)OCC(=O)c2c(N)n(C)c(=O)n(C)c2=O)cc1` here?
A: 11.8%

Q: For `Cc1ccc(C)c(NC(=S)NNC(=S)Nc2ccc(C(C)C)cc2)c1`, which inhibition is on record?
A: 102% (active)

Q: Which inhibition does the source give for `COc1ccc(C2(c3ccc(OC)cc3)NC(=O)N(CC(=O)Nc3cc(C)on3)C2=O)cc1` here?
A: -19.5%

Q: With `CC(C)CC1(C)NC(=O)N(CC(=O)Nc2ccc3c(c2)OCCO3)C1=O` (stereo unspecified) as the compound, how does the inhibition read?
A: -19%

Q: With `Cc1c(C(=O)N2CCCc3ccccc32)sc2nc(-c3ccccc3)cn12` as the compound, how does the inhibition read?
A: 36.7%

Q: Which inhibition does the source give for `COc1ccc2sc(-c3ccc(S(C)(=O)=O)cc3)c(C#Cc3cncn3C)c2c1` here?
A: 45.5%

Q: With `COC(=O)c1ccccc1Sc1c(/C=N/OCc2ccc(Cl)cc2)c(C(F)(F)F)nn1C` as the compound, how does the inhibition read?
A: 17.8%

Q: With `COc1cc2c(cc1O)[C@H](Cc1ccc(Oc3cc(C[C@@H]4NCCc5cc(OC)c(O)cc54)ccc3O)cc1)NCC2` as the compound, how does the inhibition read?
A: 9.97%

Q: For `Cc1ccc(C2CC(=O)NC(SCC(=O)OCc3ccccc3)=C2C#N)o1` (stereo unspecified), which inhibition is on record?
A: 61.5%

Q: With `O=c1[nH]n(-c2ccc([N+](=O)[O-])cc2)c(=O)c2ccccc12` as the compound, how does the inhibition read?
A: -17.2%

Q: For `N#Cc1c(/N=C/N2CCCC2)oc(-c2ccccc2)c1-c1ccccc1`, which inhibition is on record?
A: 127% (active)

Q: For `CC(C)CC(=O)N1CCN(Cc2cccc(Cl)c2)CC1`, which inhibition is on record?
A: -2.32%

Q: With `CCOC(=O)CCCCCC(=O)Nc1ccc2c(c1)CC(=O)N([C@@H](C)CO)C[C@H](C)[C@@H](CN(C)Cc1ccccc1)O2` as the compound, how does the inhibition read?
A: -7.75%

Q: With `O=C(O)c1ccc(Cn2c(=S)[nH]c3cc(Cl)ccc3c2=O)cc1` as the compound, how does the inhibition read?
A: -3.92%

Q: With `COc1ccc(Br)cc1C(=O)Nc1cccc(C)c1C` as the compound, how does the inhibition read?
A: -31%

Q: Which inhibition does the source give for `CCN(CC)S(=O)(=O)c1ccc(N2CCOCC2)c(NC(=O)C(C)Oc2ccc(F)cc2)c1` (stereo unspecified) here?
A: -11.2%

Q: For `O=C(CNC(=O)c1n[nH]c2ccccc12)Nc1cc(Cl)ccc1Cl`, which inhibition is on record?
A: 5.44%

Q: For `Cc1ccc(C(=O)/C=C/Nc2ccc(S(=O)(=O)Nc3onc(C)c3C)cc2)cc1`, which inhibition is on record?
A: 6.82%

Q: Which inhibition does the source give for `CCCc1cc(=O)[nH]c(SCC(=O)OCc2ccccc2)n1` here?
A: 4.11%

Q: For `Cc1cc(C)c(NC(=O)C[N+](C)(C)CC(O)COc2cccc3ccccc23)c(C)c1` (stereo unspecified), which inhibition is on record?
A: -3.82%

Q: With `O=C(Nc1cc(N2CCOCC2)ncn1)NC1(C(F)(F)F)Oc2ccc(Cl)cc2O1` (stereo unspecified) as the compound, how does the inhibition read?
A: 88.5% (active)

Q: With `COC(=O)c1sc(-c2ccc(C(C)(C)C)cc2)cc1NC(=O)/C=C/C(=O)O` as the compound, how does the inhibition read?
A: 119% (active)

Q: Which inhibition does the source give for `CN(CC(=O)NC1CCN(Cc2ccccc2)CC1)S(=O)(=O)c1ccc(Cl)s1` here?
A: -6.54%

Q: With `O=C(NC(Nc1nc2ccc([N+](=O)[O-])cc2s1)(C(F)(F)F)C(F)(F)F)c1ccccc1` as the compound, how does the inhibition read?
A: 98.4% (active)

Q: With `CCN(CC)CC(=O)c1c[nH]c2ccc(OC)cc12` as the compound, how does the inhibition read?
A: 3.22%

Q: With `Cc1cccc(N=C2NC(=O)/C(=C/c3cn(C)c4ccccc34)S2)c1` as the compound, how does the inhibition read?
A: 47.4%

Q: Which inhibition does the source give for `CN(C(=O)COC(=O)Cc1ccccc1[N+](=O)[O-])C1CCS(=O)(=O)C1` (stereo unspecified) here?
A: -16.1%

Q: For `CCOc1ccc2nc(NC(=O)c3cc([N+](=O)[O-])ccc3N3CCOCC3)sc2c1`, which inhibition is on record?
A: 36.3%

Q: For `O=C(CN1C(=O)NC2(CCCC2)C1=O)Nc1cc(C(F)(F)F)ccc1N1CCOCC1`, which inhibition is on record?
A: -16.7%

Q: For `O=C(COC(=O)c1cc(S(=O)(=O)N2CCOCC2)ccc1F)NC1CC1`, which inhibition is on record?
A: -6.89%

Q: For `CC(NC(=O)c1ccc(N2CCNCC2)c([N+](=O)[O-])c1)C12CC3CC(CC(C3)C1)C2` (stereo unspecified), which inhibition is on record?
A: 86.5% (active)

Q: With `CCc1c(C)sc(NC(=O)/C=C/c2ccc3c(c2)OCO3)c1C(=O)OC` as the compound, how does the inhibition read?
A: 96.5% (active)

Q: With `CC1(C)Cc2ccccc2-c2[nH]c(=S)[nH]c(=O)c21` as the compound, how does the inhibition read?
A: 0.325%

Q: Which inhibition does the source give for `O=C(/C(=C/c1cccc(Cl)c1)c1nc2ccccc2[nH]1)c1ccccc1` here?
A: 79.9% (active)

Q: Which inhibition does the source give for `O=C(CC1SCCNC1=O)Nc1ccc(Cl)c(Cl)c1` (stereo unspecified) here?
A: -15.9%

Q: For `O=C(Nc1ccccc1)/C(=C/c1ccc([N+](=O)[O-])cc1)NC(=O)c1ccccc1`, which inhibition is on record?
A: -13%

Q: Which inhibition does the source give for `O=C(CCCO)N/N=C/c1cc(Br)ccc1O` here?
A: -5.24%

Q: For `CCn1nnc2cc(C(=O)Nc3ccc(C(=O)OC(C)C)cc3)ccc21`, which inhibition is on record?
A: -0.631%

Q: For `COc1ccccc1-c1nnc(-c2ccc(F)cc2)o1`, which inhibition is on record?
A: 4.47%

Q: For `CN1CCN(C(=O)c2ccc(-c3ccc(Br)cc3)o2)CC1`, which inhibition is on record?
A: 44%

Q: With `CCc1nc2sc(C(=O)O)c(N)c2c2c1CCCC2` as the compound, how does the inhibition read?
A: 5.22%

Q: For `CC1CC(=NNC(=O)C2COc3ccccc3O2)CC(C)(C)C1` (stereo unspecified), which inhibition is on record?
A: -9.31%

Q: For `Cc1cccc(NC(=O)c2ccc(S(=O)(=O)N(C)c3ccccc3)cc2)n1`, which inhibition is on record?
A: -22%

Q: With `O=C(Nc1cccc(S(=O)(=O)N2CCCCC2)c1)c1cncc(Br)c1` as the compound, how does the inhibition read?
A: -3.28%

Q: With `Cn1nnnc1SCC(=O)Nc1sccc1C(N)=O` as the compound, how does the inhibition read?
A: -11.4%

Q: Which inhibition does the source give for `COCCNc1cc(-c2ccccc2)nc2cc(-c3cccc(F)c3)nn12` here?
A: 85.5% (active)

Q: For `CCCCn1c(-c2cccc(C)c2)nc2cc3[nH]c(=O)c(C(C)C)nc3cc21`, which inhibition is on record?
A: 75.5% (active)

Q: For `O=C(NC1C2CC3CC(C2)CC1C3)c1ccc(N2CCNCC2)c([N+](=O)[O-])c1` (stereo unspecified), which inhibition is on record?
A: 52.3%

Q: With `N#CCCN(C(=O)COC(=O)c1ccc2c(c1)OCCO2)c1ccccc1` as the compound, how does the inhibition read?
A: -4.1%
